Test results taken from PubChem BioAssay (Tox21).
“And” between values parts separate entries of the source, which are not always exact repeats. Equal values may be shown once. Inconclusive results are not listed. A structure can be active in one record and inactive in another. The source made the active and inactive calls. Calls follow the shape of the dose curve; as a rule, active = well fitted cell-killing curve with a large enough effect in the repeat runs; inconclusive = weak or mixed curves, or effect the other way; inactive = flat fitted curve, though single readings scatter.

test: qHTS assay to identify small molecule agonists of the TGF-beta/Smad signaling pathway - cell viability counter screen (AID 1346829); details: SBE-bla HEK293T viability, CellTiter-Glo luminescence, 5 h; series mostly up to 76.8 µM; activity change, negative = cytotoxicity: at the top concentration; also: nearly all actives have a fitted effect of over 45% in size; as to activity change, negative = cytotoxicity: top concentration of the series differs between compounds
Excerpt: National Center for Advancing Translational Sciences [NCATS]
NIH Chemical Genomics Center [NCGC]
U.S. Environmental Protection Agency [EPA]
National Institutes of Environmental Health Sciences [NIEHS]
National Toxicology Program [NTP]
U.S. Food and Drug Administration [FDA]
Transforming growth factor beta (TGF-beta) superfamily consists of a large number of structurally related dimeric proteins that act as hormones or local mediators in regulating a wide range of biological functions. This superfamily includes TGF-betas themselves, the bone morphogenetic proteins (BMPs) and the activins. These ligands induce oligomerization of serine/threonine receptor kinases and phosphorylate the cytoplasmic signaling molecules of Smad protein family. CellSensor SBE-bla HEK 293T cell line (Life Technologies, Carlsbad, CA), responsive to TGF-beta was used to screen Tox21 10K compound library for identification of agonists/antagonists of the Smad signaling pathway. This cell line contains a beta-lactamase reporter gene under control of the Smad binding element (SBE) stably integrated into HEK 293T cells. Also cytotoxicity of the compounds was tested in parallel by measuring the cell viability using CellTiter-Glo assay system in the same wells.
Tox21 Assay Protocol Summary:
SBE-bla HEK 293T cells were dispensed at 4,000/well in 6 uL of assay medium into black wall/clear-bottom 1536-well plates using a Multidrop Combi (ThermoFisher Scientific, Waltham, MA) dispenser. After the assay plates were incubated at 37 C and 5% CO2 for an overnight, 23 nL of compounds dissolved in DMSO, positive controls or DMSO only was transferred to the assay plate by a Pintool station (Kalypsys, San Diego, CA). The assay plates were incubated at 37 C and 5% CO2 for 5 hr. One uL of LiveBLAzer B/G FRET substrate (Life Technologies) was added using a Flying Reagent Dispenser (FRD, Aurora Discovery, San Diego, CA) and the plates were incubated at room temperature for 2 hr. Fluorescence intensity (405 nm excitation, 460 nm and 530 nm emissions) was measured using an Envision plate reader (PerkinElmer, Shelton, CT). For cytotoxicity read, 4 uL of CellTiter-Glo reagent (Promega Corporation, Madison, WI) was added to each well of the assay plates using FRD. After 30min incubation at room temperature, the luminescence intensity was measured using ViewLux plate reader (PerkinElmer).
% is scaled to controls: 0 for no effect and ±100 for the full control effect; potency is read from the fitted curve at half-maximal effect.

SMILES | activity change, negative = cytotoxicity | Potency
ClCCN1CCCC1 | 17.5% [at 35.3 µM] (inactive) | –
CCC1(c2ccccc2)C(=O)N(COC)C(=O)N(COC)C1=O | 2.38% [at 35.3 µM] (inactive) | –
O=CCCl | -5.54% (inactive) | –
O=C1CCCCC1Cl (stereo not given) | -0.367% (inactive) | –
C=C1C[C@@H]2[C@H](CC[C@]3(C)C(=O)CC[C@@H]23)[C@@]2(C)C=CC(=O)C=C12 | 0.119% [at 35.3 µM] (inactive) | –
O=C(O)c1c(Cl)ccc2cc(Cl)cnc12 | -4.4% (inactive) | –
O=C1CC(=O)NC(=O)N1 | 0.301% (inactive) | –
O=C1C2CC=CCC2C(=O)N1SC(Cl)(Cl)Cl (stereo not given) | – | inactive and 48.2 µM (active)
Brc1c(Br)c(Br)c(Br)c(Br)c1Br | -6.42% [at 6.97 µM] (inactive) | –
c1cncc([C@@H]2CCCCN2)c1 | 3.07% (inactive) | –
ClC(Cl)(Cl)Cl | 5.56% (inactive) | –
[O-][Br+2]([O-])O | 6.22% [at 35.3 µM] (inactive) | –
OP(O)c1ccccc1 | 4.37% (inactive) | –
CCOC(=O)N(C)N=O | 5% (inactive) | –
N[C@@H](Cc1ccc(Oc2cc(I)c(O)c(I)c2)c(I)c1)C(=O)O | -2.43% [at 35.3 µM] (inactive) | –
N#CC(Br)(Br)C(N)=O | 11% (inactive) | –
CCCOC(=O)c1cncn1C(C)c1ccccc1 (stereo not given) | 13% [at 35.3 µM] (inactive) | –
C=CC(=O)OCCN(C)C | 2.04% (inactive) | –
CC[C@H](O)C(C[C@H](C)N(C)C)(c1ccccc1)c1ccccc1 | -4.82% (inactive) | –
CCCCCCC(=O)CCCCCC/C=C/C[C@@H](O)[C@H](O)[C@@](N)(CO)C(=O)O | 4.19% [at 15.8 µM] (inactive) | –

SMILES | activity change, negative = cytotoxicity | Potency
COc1cc(CCN)cc(OC)c1OC | -9.6% (inactive) | –
CCOC(=O)CCl | -9.96% (inactive) | –
CCNc1nc(NCC)nc(SC)n1 | 0.748% (inactive) | –
NCC1(CC(=O)O)CCCCC1 | 6.17% [at 35.3 µM] (inactive) | –
BrCCc1ccccc1 | -0.913% (inactive) | –
COC(=O)c1ccccc1CS(=O)(=O)NC(=O)Nc1nc(OC)cc(OC)n1 | 4.82% (inactive) | –
CC(C)NCC(O)c1ccc([N+](=O)[O-])cc1 (stereo not given) | 9.05% [at 35.3 µM] (inactive) | –
CC[C@H](N)c1ccccc1 | 6.2% (inactive) | –
O=[N+]([O-])c1cccc(CCl)c1 | 0.9% (inactive) | –
COP(=O)(O)OC | 0.817% (inactive) | –
CN(C)C1CCCCC1 | 18.8% (inactive) | –
NCCOS(=O)(=O)O | -7.36% (inactive) | –
CC(=O)OCC1=C(C(=O)O)N2C(=O)[C@@H](N)[C@H]2SC1 | -0.572% [at 15.8 µM] (inactive) | –
C=C1CC[C@@]2(O)[C@H]3Cc4ccc(O)c5c4[C@@]2(CCN3CC2CC2)[C@H]1O5 | -6.04% [at 35.3 µM] (inactive) | –
NC(=O)CS(=O)C(c1ccccc1)c1ccccc1 (stereo not given) | 25.5% [at 35.3 µM] (inactive) | –
COC(=O)c1ccc(CBr)cc1 | 11% (inactive) | –
CC(Cc1ccccc1)NCCn1cnc2c1c(=O)n(C)c(=O)n2C (stereo not given) | 1.67% (inactive) | –
CS(=O)(=O)Cl | 1.25% (inactive) | –
CC(C)c1ccc(O)cc1 | -3.3% (inactive) | –
CN(CCO)CCO | -3.93% (inactive) | –
